Reference: the supplement of paper PMC6555819

The sequences below were run on VDR:RXRa (NR concentration 270 nM, RXRa partner concentration 90 nM) (assay: PBM binding z-score (relative to random genomic background probes); higher = stronger binding; sequences stand for … in GC…GCGATTGACAGCGTAGAATGAAGG).
Method: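 Protein-binding microarray (Agilent 4x180K custom design, double-stranded 60-nt probes: 5' GC cap, 34-nt variable region, 24-nt constant primer region; full probe sequence given). Purified or IVT nuclear receptor:RXRα heterodimers (3:1 NR:RXRα, mostly 270:90 nM) or homodimers were incubated for 1 h in PBS with 2% milk and no ligand, then detected with Alexa488 antibodies. Fluorescence from o1-orientation probes (~5 replicates averaged) was converted to z-scores against 500 random hg19 background probes. Variable regions are seed direct-repeat (DR0–DR5) sites, all their single-nucleotide variants and half-site ablations.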

Row | Sequence | PBM binding z-score
1 | AATACAGGGTCACGAGGCCAGAGTAGGTACGAAT | 5.41
2 | CAAACCAGGTCAAGAGGTCAAAGTCCGCTTCCCG | 6.45
3 | CGTCCGAGGTCATAGGAGGTCAGTGAAGACAGAT | 7.1
4 | TCTCGGAGGAAACGAAAGGTCAGAGCTCGACATC | 2.44
5 | GCTGCTAGGTCAACTGATGGTCATCTAAAGCTCG | 2.28
6 | TCTAGTTGGTCACGGAGGTCACAAACGACGGGTA | 5.62
7 | ATATGTAGGTTAGCTGAGGTCATTCAGACTAGGC | 6.12
8 | CTATGTAGGTTACGGGGGTCATTCAGTTTGAAAG | 7.72
9 | AGTCAAAGTGCATCTAGGTAACGTAAGATATGCT | 0.567
10 | TCTAGTTGGTCACGGAGGTCCCACACGACGGGTA | 1.19
11 | AGTCAAAGTTTATCTAGGTAACGTAAGATATGCT | 0.584
12 | ATATGTAGGTTAGCTGGGGTCCTTCAGACTAGGC | 0.978
13 | GCTGCTAGTTCAACTGATGGTCAGCTAAAGCTCG | 0.168
14 | CCTACTGGGCCAAAAAGTTCATTGATGCCGATAA | 3.68
15 | CCTTACGGGTCACTGACAGGTTATAGCGTTTGGA | 3.63
16 | CGTCAAACTTCAACTAAGGTAACGTAAAGCACGC | 0.382
17 | CCTTACGGGTTACTCCAGGTTATAGCATCGGAGT | 1.39
18 | CCTACTGGGTCACGAAAGGTCATTGATTCAGTGA | 6.48
19 | CCGAGAAGGTTACGAGGGGGCATTCAGTGCGAAT | 6.24
20 | CCTGCGAGGTCATGGTCAGCTAATCTACAGTATG | 5.17

Row | Sequence | PBM binding z-score
21 | AATACAGGGTCATCGTACGCCAGAGTACGCACAG | 5.2
22 | CGTCCAAGGTCGAAGGTCAGTGAAGAGATGACGG | 3.23
23 | CGTCCAAGGTCATAGGAGGTCAATGAAGACAGAT | 7.01
24 | GCTGCGAGGTCAACTGATGGTCAGCTAAAGCTCG | 5.48
25 | CACACTAGGTCACAGAGGTCAAAGTCCGTGCGTA | 8.14
26 | CGTCTAAGGTCATAGGAGGTCAGTGAAGACAGAT | 6.86
27 | TTACCAAGGTGAACGGTCGTTGATGCACGCCTTG | 0.0102
28 | GCTGCTAGGTCAACTGATGGCCAGCTAAAGCTCG | 1.14
29 | TCTTGTAGATCGATAGAGGTTAAGAAAGTGCGCT | 1.45
30 | CGAACTAGGTCAAGGCCAGTGAATCTCCGCACGC | 1.31
31 | CCTACTGGGCCACGAAAGGCCATTGATTCAGTGA | -0.147
32 | CGAACGAGGTCATGAGTTGATAGCAAATGCCGAT | 5.57
33 | TAGCCTAGTTCATGCGGGCCAGTATAGTGTCGGC | 1.14
34 | GGAACGAGGTCAAAGTTGATAGCATCTGTCGACG | 5.81
35 | AGTCAAAGTTGAGGACGAGGTAACGTAAAGCACG | 0.263
36 | ATTTGTAGGTTACATCCGGGTCATTCAGGCTATG | 4.68
37 | CGTCAAAGGTCAATGCTAGGTCAGTGAAAGCATT | 6.01
38 | CAGCATAGGTCAGGGCCAGTATAGGAGGAACGTT | 1.4
39 | CCTACTCGGCCAAAAAGGTCATTGATGCCGATAA | 4.9
40 | CGTCCAAGGTCAGCGGGTCAGTGAAAGCGACGTG | 4.57
